Measured values reported in the supplement of paper PMC11732987, “Enantioselective OTUD7B fragment discovery through chemoproteomics screening and high-throughput optimisation” (Communications Chemistry, 2025).
A number with no mark means an inactive call.

Legend:
Assay in all cases: log2 ratio of Biotin-Ahx-Ub-VS probe labelling (fragment/DMSO); higher = less target engagement (more negative = stronger competition), active = hit call of the paper (q ≤ 0.05, log2 ratio ≤ -1)
Details in all cases: compound concentration: 200 uM; treatment time: 3 h
USP34 = USP34 (UniProt Q70CQ2)
In short: (§1)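 Average log2 ratios of fragment over vehicle were obtained by unpaired t-test from global-median-normalised Spectronaut label-free quantities. Proteins with ≥2 unique peptides were included. HEK293T lysate (495 µg per sample) was treated in triplicate with fragment at 200 µM or vehicle for 3 h, then with Biotin-Ahx-Ub-VS at 0.5 µM final for 1 h, and labelled DUBs were NeutrAvidin-enriched and run by diaPASEF LC-MS/MS.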

USP36 = target: T1, USP36 (UniProt Q9P275)
T1 sequence (whole entry): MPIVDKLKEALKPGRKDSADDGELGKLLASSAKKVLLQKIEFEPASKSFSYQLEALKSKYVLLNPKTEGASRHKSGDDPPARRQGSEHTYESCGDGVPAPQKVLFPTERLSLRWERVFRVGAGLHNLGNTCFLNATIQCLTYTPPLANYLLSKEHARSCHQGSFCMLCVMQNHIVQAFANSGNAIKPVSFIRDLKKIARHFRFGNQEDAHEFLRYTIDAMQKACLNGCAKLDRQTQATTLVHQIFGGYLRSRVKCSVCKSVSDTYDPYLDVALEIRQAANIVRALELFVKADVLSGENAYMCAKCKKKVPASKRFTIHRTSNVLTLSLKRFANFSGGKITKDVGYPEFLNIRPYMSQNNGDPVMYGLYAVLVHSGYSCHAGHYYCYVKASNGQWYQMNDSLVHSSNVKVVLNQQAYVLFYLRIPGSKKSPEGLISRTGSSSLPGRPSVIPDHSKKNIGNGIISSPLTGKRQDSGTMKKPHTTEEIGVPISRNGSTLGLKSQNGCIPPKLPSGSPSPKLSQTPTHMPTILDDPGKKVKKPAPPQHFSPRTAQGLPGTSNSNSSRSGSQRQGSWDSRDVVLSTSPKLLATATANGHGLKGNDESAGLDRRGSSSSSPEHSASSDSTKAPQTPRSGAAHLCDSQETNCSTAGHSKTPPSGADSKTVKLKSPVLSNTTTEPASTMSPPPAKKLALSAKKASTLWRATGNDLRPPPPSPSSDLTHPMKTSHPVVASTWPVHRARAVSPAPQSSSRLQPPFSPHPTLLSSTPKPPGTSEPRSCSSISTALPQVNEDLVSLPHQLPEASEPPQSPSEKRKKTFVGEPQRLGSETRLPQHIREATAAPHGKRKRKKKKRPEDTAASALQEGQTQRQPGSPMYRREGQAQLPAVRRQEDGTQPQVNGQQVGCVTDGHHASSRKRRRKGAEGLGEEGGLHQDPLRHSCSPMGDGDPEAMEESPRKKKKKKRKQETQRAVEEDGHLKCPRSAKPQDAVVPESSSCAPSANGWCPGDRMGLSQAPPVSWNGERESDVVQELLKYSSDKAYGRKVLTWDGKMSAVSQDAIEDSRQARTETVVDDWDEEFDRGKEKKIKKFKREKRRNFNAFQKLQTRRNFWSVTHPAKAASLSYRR
In short: as §1

USP38 = target: T2, USP38 (UniProt Q8NB14)
T2 sequence (whole entry): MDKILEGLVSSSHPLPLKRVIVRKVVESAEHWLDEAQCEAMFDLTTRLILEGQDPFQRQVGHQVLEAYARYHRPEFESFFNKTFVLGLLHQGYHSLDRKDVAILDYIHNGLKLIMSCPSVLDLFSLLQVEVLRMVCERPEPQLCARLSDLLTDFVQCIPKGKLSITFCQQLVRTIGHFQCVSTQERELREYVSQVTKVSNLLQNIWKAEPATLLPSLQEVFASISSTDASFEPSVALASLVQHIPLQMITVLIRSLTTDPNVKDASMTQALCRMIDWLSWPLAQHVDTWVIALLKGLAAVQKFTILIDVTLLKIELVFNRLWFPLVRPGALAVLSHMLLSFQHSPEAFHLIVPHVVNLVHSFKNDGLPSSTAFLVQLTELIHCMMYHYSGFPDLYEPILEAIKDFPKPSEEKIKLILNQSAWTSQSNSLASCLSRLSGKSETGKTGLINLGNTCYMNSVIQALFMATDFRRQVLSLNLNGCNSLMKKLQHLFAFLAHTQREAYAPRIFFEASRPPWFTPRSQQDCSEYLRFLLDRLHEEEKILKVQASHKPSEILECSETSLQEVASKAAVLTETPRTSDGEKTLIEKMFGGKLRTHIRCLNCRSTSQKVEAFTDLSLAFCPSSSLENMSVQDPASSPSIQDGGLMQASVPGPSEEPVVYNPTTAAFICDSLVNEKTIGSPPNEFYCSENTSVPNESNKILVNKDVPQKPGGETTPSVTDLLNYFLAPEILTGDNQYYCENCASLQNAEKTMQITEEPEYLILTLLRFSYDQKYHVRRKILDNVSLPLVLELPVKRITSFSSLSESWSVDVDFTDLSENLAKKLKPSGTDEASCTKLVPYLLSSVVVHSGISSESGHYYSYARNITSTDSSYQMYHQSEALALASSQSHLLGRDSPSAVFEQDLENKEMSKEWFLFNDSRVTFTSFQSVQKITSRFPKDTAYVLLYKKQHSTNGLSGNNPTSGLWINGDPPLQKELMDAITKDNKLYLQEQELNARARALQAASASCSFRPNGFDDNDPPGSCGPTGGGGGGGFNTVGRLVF
In short: as §1

USP39 = target: T3, USP39 (UniProt Q53GS9)
T3 sequence (whole entry): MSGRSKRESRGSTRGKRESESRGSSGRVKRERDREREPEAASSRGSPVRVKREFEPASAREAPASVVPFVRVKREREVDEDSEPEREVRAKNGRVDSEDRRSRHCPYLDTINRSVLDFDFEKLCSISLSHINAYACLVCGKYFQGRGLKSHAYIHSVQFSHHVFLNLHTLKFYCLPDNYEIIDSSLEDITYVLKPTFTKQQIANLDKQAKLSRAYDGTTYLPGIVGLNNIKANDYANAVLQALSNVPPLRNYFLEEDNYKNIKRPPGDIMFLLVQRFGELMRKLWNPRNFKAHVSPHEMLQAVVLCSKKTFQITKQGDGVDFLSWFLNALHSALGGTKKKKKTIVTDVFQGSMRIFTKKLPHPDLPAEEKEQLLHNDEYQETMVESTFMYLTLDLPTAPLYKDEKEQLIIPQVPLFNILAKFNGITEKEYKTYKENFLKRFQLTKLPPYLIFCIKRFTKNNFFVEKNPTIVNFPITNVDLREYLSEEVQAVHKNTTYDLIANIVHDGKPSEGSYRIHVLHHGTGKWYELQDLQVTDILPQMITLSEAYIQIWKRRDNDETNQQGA
In short: as §1

USP4 = target: T4, USP4 (UniProt Q13107)
T4 sequence (whole entry): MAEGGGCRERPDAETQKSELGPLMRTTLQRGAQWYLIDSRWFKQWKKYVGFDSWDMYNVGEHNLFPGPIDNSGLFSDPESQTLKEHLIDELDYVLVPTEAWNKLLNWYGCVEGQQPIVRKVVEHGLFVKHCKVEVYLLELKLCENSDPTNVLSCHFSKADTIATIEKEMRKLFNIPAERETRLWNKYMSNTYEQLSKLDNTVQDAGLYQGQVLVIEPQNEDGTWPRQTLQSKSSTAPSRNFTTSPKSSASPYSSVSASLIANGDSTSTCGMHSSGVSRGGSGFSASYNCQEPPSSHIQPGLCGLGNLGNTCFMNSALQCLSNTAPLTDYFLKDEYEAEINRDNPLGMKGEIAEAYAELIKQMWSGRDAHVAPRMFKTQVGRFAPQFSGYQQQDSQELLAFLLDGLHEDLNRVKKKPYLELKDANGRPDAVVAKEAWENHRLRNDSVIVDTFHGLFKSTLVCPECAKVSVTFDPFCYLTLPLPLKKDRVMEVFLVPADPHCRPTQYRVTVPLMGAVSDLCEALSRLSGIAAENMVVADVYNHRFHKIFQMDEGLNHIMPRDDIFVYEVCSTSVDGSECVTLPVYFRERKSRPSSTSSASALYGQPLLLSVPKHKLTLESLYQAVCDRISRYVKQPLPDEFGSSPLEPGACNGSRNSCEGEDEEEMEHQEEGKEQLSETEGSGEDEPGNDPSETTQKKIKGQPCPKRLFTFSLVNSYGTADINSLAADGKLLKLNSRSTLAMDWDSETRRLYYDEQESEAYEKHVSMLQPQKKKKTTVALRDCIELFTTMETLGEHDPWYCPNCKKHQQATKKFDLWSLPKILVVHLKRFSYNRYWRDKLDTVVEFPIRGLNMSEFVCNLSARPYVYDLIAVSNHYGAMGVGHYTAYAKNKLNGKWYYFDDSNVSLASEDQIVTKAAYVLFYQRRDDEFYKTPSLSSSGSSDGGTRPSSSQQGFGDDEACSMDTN
In short: as §1

Chain of USP34 (Q70CQ2 whole entry, the tested form may be a part): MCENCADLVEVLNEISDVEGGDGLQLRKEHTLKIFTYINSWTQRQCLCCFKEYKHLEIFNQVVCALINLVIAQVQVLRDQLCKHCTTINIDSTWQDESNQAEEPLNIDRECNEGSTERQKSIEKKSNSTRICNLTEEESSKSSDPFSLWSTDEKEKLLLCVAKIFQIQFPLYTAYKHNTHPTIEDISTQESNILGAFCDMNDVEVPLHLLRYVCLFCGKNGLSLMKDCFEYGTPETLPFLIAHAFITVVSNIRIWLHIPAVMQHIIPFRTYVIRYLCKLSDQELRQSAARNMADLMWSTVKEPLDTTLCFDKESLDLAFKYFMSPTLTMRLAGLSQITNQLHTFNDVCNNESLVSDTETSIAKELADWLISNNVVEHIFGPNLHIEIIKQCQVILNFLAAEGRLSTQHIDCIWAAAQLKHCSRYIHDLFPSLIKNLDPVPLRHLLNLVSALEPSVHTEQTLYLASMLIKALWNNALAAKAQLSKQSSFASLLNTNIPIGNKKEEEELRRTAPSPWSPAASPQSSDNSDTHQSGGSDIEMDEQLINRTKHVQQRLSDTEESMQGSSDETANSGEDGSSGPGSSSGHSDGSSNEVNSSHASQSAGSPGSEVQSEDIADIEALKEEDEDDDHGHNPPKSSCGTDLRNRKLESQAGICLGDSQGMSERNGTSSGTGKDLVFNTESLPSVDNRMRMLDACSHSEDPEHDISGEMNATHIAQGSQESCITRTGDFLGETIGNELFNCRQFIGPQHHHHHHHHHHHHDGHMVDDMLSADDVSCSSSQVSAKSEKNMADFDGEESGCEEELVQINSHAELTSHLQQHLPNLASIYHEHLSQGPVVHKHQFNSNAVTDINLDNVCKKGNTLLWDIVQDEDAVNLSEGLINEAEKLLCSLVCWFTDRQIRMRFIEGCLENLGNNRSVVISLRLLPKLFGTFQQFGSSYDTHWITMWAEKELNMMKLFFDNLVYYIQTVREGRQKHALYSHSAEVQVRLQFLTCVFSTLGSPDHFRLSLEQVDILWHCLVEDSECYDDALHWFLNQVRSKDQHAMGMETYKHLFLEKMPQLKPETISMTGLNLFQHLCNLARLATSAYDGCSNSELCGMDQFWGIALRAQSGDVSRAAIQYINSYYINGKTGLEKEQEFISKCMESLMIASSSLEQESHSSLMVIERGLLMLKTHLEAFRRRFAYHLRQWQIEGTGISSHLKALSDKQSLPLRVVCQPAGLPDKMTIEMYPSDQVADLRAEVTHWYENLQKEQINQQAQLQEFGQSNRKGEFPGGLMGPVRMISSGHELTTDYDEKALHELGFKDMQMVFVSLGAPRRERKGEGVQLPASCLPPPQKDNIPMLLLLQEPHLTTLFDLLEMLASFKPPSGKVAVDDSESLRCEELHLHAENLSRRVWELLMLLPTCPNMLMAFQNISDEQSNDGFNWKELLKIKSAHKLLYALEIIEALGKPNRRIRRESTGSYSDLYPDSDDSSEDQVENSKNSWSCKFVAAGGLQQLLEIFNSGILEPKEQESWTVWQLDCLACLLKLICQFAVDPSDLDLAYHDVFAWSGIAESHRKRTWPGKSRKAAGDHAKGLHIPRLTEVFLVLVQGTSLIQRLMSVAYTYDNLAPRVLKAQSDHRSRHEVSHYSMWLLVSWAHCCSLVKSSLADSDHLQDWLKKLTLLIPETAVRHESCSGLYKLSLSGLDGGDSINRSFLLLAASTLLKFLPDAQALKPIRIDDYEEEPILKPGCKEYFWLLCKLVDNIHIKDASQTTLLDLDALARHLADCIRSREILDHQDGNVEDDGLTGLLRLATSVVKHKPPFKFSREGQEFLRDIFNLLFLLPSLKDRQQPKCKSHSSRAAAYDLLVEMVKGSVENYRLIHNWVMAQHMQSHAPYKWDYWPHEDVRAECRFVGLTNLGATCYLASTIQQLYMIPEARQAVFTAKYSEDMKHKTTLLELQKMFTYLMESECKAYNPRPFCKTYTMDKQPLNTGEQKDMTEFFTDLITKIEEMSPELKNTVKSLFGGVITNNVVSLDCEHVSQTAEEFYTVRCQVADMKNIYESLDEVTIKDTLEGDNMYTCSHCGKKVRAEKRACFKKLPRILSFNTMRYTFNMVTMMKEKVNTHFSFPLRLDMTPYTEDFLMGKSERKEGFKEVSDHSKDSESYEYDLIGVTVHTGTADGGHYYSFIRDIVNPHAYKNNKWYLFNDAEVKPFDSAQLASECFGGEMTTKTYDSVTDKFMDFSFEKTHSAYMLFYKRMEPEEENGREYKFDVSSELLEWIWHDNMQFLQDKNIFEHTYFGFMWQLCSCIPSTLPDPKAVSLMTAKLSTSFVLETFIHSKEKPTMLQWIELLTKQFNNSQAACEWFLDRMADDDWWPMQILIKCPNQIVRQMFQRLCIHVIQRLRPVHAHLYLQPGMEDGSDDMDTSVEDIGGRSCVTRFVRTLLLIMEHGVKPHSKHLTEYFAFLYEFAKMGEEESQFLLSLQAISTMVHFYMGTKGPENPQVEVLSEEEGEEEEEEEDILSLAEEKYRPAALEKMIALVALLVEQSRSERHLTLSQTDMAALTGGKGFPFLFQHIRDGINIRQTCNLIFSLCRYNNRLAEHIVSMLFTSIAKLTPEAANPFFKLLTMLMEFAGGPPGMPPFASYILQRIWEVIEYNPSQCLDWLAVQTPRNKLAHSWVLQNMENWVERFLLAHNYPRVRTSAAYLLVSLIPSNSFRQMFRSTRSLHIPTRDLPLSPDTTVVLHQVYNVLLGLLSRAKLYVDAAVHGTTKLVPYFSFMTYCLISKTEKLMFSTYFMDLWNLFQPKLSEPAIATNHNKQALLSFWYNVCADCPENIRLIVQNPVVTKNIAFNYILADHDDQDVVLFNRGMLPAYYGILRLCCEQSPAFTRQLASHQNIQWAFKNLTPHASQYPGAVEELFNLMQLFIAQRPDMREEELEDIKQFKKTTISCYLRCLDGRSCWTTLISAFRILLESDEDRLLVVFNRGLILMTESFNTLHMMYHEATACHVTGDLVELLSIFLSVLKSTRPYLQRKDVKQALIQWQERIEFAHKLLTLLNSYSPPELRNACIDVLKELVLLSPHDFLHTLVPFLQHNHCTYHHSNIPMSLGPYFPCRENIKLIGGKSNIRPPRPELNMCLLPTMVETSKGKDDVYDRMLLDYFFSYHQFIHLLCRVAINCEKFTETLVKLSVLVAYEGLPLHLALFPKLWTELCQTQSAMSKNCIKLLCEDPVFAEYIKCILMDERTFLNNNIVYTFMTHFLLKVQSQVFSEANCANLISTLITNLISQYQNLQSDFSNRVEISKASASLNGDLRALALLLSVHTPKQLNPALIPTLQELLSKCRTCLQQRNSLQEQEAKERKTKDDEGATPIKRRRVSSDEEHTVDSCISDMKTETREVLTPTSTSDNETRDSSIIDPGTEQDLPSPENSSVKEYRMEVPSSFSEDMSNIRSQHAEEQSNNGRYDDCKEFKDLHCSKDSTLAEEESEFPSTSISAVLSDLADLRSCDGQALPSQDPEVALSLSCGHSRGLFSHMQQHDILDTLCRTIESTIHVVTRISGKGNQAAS

O=C(CCl)N1CCc2[nH]c3ccccc3c2C1
log2 ratio of Biotin-Ahx-Ub-VS probe labelling (USP34): -0.571 | log2 ratio of Biotin-Ahx-Ub-VS probe labelling (USP36): 0.0133 | log2 ratio of Biotin-Ahx-Ub-VS probe labelling (USP38): -0.674 | log2 ratio of Biotin-Ahx-Ub-VS probe labelling (USP39): 5.6e-06 | log2 ratio of Biotin-Ahx-Ub-VS probe labelling (USP4): -1.51 (active)
